# From PubChem BioAssay
# Calls of active or inactive are those of the source.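 Rule for the calls, unless noted: active = GFP response above 150% of the DMSO level; inconclusive = fewer than 70 events counted for a yeast strain; inactive = the rest.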
# Columns and labels:
# [1] = reduced mouse 2C T cell binding to pMHC/ICAM-1 vesicles – MLPCN validation set, flow cytometry, LFA-1/ICAM-1 modulator project, pilot screen (AID 2523;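 active = response below a set limit, under 55% cells CD8-positive and vesicle-bound, and CD8 cells' 90th-percentile brightness under 279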;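 for vesicle binding response: mean PE anti-B7-1 fluorescence of CD8+ cells relative to row control; 100% = QL9-loaded vesicles with DMSO vehicle in the same plate row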); conditions: 2C mouse CD8+ T cells, at 7 µM, stronger effect = lower value; double positive events: measured here: CD8+/vesicle+ event percentage
# [2] = molecular target: Integrin beta-1 (Homo sapiens) + Integrin alpha-4 (Homo sapiens) (UniProt P13612+P05556); test: alpha4beta1 integrin LIBS antibody binding reduction – U937 cells, HUTS-21 mAb, flow cytometry, validation set, VLA-4 allosteric modulator project, pilot screen (AID 2674;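 active = inhibition above 50%, about 3 SD of the validation set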;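 note: antibody binding induced by the VLA-4 ligand LDV present at three times its Kd; 0% = LDV ligand with antibody and no compound and 100% = antibody without LDV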); conditions: HUTS-21 LIBS mAb binding, at 6.7 µM, stronger effect = higher value, binding induced by LDV ligand
# [3] = calorie-restriction mimetic ROS inhibitors, yeast – validation compound set, pilot screen (AID 2706;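 active = superoxide response below 65% of plate, a cut near 3 SD across the whole screen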;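 note: yeast exposed to compound for one week at 30 degrees C before staining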;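 for superoxide response (% of plate): 100% = mean of all compound wells on the same plate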); conditions: S. cerevisiae aging, superoxide DHE fluorescence; at 10 µM, stronger effect = lower value
# [4] = molecular target: Beta-adrenergic receptor kinase 1 (Homo sapiens) (UniProt P25098); test: GRK2 binders displacing RNA aptamer, biochemical, validation, human GRK2, bead flow cytometry (AID 488806;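 active = aptamer binding inhibition above 30%, about 3 SD of noise from non-fluorescent compounds; inactive = inhibition at or below 30%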); conditions: bead-bound GRK2, FAM-aptamer displacement, at 10 µM, stronger effect = higher value
# [5] = molecular target: Beta-2 adrenergic receptor (Homo sapiens) (UniProt P07550); test: agonist-induced loss of surface beta2AR – cell-based, FAP fluorogen, flow cytometry, validation set, pilot screen (AID 504459;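 active = percent response above 42, roughly 3 SD of non-fluorescent test compounds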;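 note: agonist-driven loss of surface beta2AR via internalization measured by FAP dye flow cytometry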); conditions: Am2.2-beta2AR cells, at 10 µM, stronger effect = higher value
# [6] = molecular target: AP-2 complex subunit beta (Homo sapiens) (UniProt P63010); test: beta-arrestin/AP2 interaction blockers – biochemical, validation set, GST-AP2 beads, flow cytometry, pilot screen (AID 504541;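 active = inhibition above 54%, about 3 SD of non-fluorescent compounds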;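 note: AP2 carries R879A mutation and is captured from E. coli lysate; bead-bound FITC arrestin peptide fluorescence measuring arrestin peptide binding to AP2; 0% = DMSO wells and 100% = excess unlabeled arrestin peptide control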); conditions: FITC arrestin peptide, at 10 µM, stronger effect = higher value, AP2 beta2 appendage fragment, R879A mutant
# [7] = cytosolic pH regulators acting via V-ATPase – S. cerevisiae, pHLuorin, HTS validation (AID 504600; in the data active = response above about 15%;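 note: plate controls were DMSO for no effect and reference compound for full effect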); conditions: V-ATPase proton transport, at 10 µM, stronger effect = higher value
# [8] = tested on: anti-desmoglein-3 scFv antibody binding to human DSG3; test: blockers of pathogenic pemphigus antibody–desmoglein-3 binding – biochemical, validation compound set, bead-based, flow cytometry, pilot screen (AID 588368;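 active = binding below the plate cutoff, the plate median minus 3 SD, with a reading above zero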;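 note: signal is the median channel fluorescence of bead-bound GFP antibody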); conditions: Protein G beads, DSG3-Fc, scFv-GFP binding, at 10 µM, stronger effect = lower value
# [9] = Nile Red efflux blockade in pump-expressing yeast – validation compound set, multiplex, phenotypic, pilot screen (AID 588506;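 active = efflux inhibition above 0.42, the validation set average plus 4 SD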;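 note: Nile Red retained in cells so higher fluorescence means more efflux inhibition; 0 = negative control wells and 1 = enniatin B 25 µM full block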); conditions: S. cerevisiae pump-expressing triplex, Nile Red efflux flow cytometry; at 10 µM; stronger effect = higher value; the pumps come from Candida albicans
# [10] = molecular target: ATP-binding cassette sub-family B member 6 (Homo sapiens) (UniProt Q9NP58); test: blockers of ABCB6-driven porphyrin uptake – K562-ABCB6 cells, flow cytometry, validation set, pilot screen (AID 588550;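 active = inhibition above the screen-wide mean plus 3 SD, about 51%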;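 note: 0% = DMSO wells and 100% = benzethonium chloride 70 µM positive control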); conditions: K562-ABCB6 porphyrin accumulation, 1 h, at 10 µM, stronger effect = higher value
# [11] = AML differentiation inducers, ER-HoxA9 marrow cells – cell-based, GFP/MAC1 double positive, flow cytometry, validation set, primary screen (AID 588685;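 active = differentiation response of at least 50%, scaled between solvent and reference control, from cells with both markers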;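 note: compound exposure lasts four days before antibody staining and flow analysis; 0% = DMSO wells and 100% = 5 µM fulvestrant positive control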); conditions: stronger effect = higher value, normalized: vehicle 0, fulvestrant 100
# [12] = hit retest on RPL19A-GFP reporter strain – cell-based, S. cerevisiae, flow cytometry, cherry picks, mother/daughter gates, confirmation (AID 2270;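 active = GFP response below 50% of the DMSO control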); conditions: 3 h, at 10 µM, stronger effect = lower value, 100 = same GFP as DMSO wells
# [13] = yeast TOR pathway reporter LAP4-GFP change – cell-based, cherry picks, flow cytometry, mother/daughter gates, confirmation (AID 2271;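 active = GFP response above 150% of the DMSO control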;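 note: ratio of sample to DMSO plate mean so 100% equals DMSO level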); conditions: S. cerevisiae LAP4-GFP strain, 3 h, at 10 µM, stronger effect = higher value, 100 means same as DMSO control
# [14] = TOR pathway reporter MEP2-GFP, retest of hits – S. cerevisiae, flow cytometry GFP, cherry picks, confirmation (AID 2272;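 active = GFP response above 150% of the DMSO control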;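 note: ratio of well signal to plate DMSO mean so 100% equals DMSO level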); conditions: S. cerevisiae MEP2-GFP strain, 3 h, at 10 µM, stronger effect = higher value
# [15] = yeast AGP1-GFP fluorescence change, single-dose – cell-based, flow cytometry, S. cerevisiae, cherry picks, confirmation (AID 2273);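 note: median GFP channel fluorescence over the whole cell population gate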; conditions: S. cerevisiae AGP1-GFP strain, 3 h, at 10 µM
# [16] = TOR pathway CIT2 reporter hit retest – S. cerevisiae, GFP fusion, cherry picks, mother/daughter gates, confirmation (AID 2274); conditions: S. cerevisiae CIT2-GFP strain, flow cytometry, 3 h, at 10 µM, stronger effect = higher value
# [17] = measured here: daughter cell gate
# [18] = measured here: mother cell gate
# Beta-2 adrenergic receptor (Homo sapiens), sequence (P07550 whole entry, looked up): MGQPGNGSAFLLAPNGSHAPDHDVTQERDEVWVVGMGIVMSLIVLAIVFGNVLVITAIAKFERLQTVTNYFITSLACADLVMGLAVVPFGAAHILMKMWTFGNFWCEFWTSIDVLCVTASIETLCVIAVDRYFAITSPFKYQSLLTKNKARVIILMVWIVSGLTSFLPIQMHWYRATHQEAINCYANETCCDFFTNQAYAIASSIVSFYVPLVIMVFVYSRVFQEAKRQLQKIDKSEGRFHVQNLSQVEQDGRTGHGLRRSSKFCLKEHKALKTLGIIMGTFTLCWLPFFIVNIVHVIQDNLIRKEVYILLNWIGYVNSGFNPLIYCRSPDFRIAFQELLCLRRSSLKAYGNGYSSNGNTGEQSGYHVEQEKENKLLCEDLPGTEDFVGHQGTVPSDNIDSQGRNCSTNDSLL
# Beta-adrenergic receptor kinase 1 (Homo sapiens), sequence (P25098 whole entry, looked up): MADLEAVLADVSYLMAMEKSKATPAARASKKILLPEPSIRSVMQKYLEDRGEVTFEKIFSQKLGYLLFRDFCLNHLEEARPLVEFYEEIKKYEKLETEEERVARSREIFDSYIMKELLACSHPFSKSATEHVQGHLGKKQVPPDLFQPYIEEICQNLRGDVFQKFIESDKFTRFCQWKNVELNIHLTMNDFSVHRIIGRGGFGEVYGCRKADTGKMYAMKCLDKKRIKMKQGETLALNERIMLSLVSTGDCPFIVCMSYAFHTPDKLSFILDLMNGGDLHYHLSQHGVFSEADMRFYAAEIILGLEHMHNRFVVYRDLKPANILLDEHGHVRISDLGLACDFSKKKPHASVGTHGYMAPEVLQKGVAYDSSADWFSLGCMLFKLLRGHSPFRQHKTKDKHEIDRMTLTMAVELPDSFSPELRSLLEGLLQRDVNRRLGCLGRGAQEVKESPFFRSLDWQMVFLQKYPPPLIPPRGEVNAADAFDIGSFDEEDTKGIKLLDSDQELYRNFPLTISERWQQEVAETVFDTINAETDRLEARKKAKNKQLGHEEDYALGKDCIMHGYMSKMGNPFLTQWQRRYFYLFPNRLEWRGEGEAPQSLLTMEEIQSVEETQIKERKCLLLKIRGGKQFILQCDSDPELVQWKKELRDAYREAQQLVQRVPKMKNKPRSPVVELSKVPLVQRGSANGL
# AP-2 complex subunit beta (Homo sapiens), sequence (P63010 whole entry, looked up, the tested form may be a part, one chain of several): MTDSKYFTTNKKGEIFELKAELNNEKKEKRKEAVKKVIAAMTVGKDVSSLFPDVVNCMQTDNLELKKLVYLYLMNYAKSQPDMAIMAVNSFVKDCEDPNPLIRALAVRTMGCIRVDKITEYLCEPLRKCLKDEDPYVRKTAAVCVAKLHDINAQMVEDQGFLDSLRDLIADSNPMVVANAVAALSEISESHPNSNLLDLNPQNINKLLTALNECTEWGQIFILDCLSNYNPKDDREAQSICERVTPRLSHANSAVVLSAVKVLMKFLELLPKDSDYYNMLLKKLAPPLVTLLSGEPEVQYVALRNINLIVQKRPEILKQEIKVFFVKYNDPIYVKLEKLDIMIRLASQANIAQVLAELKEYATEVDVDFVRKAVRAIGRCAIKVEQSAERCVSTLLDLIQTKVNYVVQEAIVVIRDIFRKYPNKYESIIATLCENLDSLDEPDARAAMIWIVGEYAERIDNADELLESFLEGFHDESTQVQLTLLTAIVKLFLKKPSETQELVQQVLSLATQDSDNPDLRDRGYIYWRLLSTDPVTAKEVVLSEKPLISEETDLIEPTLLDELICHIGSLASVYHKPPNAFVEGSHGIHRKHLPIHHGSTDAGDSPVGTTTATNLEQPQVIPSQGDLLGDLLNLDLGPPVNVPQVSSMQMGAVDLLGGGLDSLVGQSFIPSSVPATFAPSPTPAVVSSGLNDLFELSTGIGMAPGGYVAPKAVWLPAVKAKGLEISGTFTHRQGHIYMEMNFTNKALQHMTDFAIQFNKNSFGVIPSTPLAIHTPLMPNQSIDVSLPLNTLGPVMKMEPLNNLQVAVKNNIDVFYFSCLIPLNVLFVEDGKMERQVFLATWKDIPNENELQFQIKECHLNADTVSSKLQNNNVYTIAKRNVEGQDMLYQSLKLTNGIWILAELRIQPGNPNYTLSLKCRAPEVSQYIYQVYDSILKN
# Integrin beta-1 (Homo sapiens) + Integrin alpha-4 (Homo sapiens), sequence (P05556 whole entry, looked up): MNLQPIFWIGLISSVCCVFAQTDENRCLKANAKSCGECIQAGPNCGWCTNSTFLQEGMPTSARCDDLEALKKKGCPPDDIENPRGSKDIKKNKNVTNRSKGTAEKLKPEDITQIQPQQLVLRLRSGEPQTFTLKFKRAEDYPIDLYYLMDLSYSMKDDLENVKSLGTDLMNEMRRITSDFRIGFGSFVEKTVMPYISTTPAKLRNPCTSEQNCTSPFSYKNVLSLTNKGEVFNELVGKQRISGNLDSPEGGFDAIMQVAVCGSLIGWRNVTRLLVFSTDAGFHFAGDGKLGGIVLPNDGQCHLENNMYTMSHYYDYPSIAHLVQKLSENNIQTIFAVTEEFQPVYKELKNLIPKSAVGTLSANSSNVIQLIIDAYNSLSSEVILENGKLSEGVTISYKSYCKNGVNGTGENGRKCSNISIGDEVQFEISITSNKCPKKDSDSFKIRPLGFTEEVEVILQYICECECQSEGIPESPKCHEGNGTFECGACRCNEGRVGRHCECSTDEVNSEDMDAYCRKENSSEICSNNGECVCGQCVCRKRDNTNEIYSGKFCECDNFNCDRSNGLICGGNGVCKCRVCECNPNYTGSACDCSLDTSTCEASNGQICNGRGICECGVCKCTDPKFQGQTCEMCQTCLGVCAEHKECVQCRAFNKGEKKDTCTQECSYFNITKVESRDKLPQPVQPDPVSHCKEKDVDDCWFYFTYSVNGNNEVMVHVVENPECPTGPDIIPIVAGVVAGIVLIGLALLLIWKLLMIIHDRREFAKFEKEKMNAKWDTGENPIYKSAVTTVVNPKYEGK
# Integrin beta-1 (Homo sapiens) + Integrin alpha-4 (Homo sapiens), sequence (P13612 whole entry, looked up): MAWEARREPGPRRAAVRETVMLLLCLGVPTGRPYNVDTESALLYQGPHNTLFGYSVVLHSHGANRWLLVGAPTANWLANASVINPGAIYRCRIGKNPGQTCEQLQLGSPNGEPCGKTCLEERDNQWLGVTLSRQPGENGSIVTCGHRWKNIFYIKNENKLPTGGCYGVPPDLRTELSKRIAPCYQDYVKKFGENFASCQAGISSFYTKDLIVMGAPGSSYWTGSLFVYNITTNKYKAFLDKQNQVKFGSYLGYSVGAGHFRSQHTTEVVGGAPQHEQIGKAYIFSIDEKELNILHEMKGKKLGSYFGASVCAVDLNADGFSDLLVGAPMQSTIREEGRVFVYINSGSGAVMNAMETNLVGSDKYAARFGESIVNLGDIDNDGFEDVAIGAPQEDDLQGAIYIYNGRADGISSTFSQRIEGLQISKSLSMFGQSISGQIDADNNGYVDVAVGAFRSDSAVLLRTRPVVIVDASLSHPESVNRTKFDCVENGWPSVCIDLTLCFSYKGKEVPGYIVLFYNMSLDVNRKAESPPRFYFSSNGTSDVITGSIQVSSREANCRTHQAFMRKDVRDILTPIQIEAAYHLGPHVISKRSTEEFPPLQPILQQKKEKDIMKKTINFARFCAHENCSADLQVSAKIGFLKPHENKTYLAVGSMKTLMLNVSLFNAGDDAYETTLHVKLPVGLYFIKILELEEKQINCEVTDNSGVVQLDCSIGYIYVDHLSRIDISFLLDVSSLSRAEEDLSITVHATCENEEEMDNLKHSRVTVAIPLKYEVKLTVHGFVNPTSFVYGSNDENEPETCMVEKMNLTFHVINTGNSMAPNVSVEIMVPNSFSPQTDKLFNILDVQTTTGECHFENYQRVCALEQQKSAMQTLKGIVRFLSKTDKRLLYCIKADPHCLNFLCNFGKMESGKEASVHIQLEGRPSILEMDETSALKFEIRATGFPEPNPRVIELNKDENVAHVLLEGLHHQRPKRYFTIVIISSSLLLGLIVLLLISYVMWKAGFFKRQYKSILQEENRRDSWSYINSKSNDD
# ATP-binding cassette sub-family B member 6 (Homo sapiens), sequence (Q9NP58 whole entry, looked up): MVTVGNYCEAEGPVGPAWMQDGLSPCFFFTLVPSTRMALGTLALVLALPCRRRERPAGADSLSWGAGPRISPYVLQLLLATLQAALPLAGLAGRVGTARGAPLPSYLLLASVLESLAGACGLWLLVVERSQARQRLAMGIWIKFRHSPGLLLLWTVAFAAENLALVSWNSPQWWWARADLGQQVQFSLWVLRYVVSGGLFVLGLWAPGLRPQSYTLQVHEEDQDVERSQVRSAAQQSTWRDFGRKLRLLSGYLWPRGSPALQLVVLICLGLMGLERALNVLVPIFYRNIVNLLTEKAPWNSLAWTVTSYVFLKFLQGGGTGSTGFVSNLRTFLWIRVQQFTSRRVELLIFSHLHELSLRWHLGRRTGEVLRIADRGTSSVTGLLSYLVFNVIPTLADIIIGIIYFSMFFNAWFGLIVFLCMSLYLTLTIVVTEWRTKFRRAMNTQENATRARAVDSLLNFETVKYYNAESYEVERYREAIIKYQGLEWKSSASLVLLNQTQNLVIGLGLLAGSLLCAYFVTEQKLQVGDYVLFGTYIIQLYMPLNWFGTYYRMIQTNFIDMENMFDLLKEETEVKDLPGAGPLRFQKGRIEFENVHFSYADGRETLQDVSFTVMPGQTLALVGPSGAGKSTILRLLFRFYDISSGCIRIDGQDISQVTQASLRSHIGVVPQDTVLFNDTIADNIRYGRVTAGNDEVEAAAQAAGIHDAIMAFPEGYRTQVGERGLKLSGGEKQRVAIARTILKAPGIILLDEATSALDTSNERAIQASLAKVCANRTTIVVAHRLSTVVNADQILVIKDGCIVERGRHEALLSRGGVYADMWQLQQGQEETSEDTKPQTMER
smiles,measurement,setting,value
COc1cc(NC(=O)N[C@@H](Cc2ccccc2)C(=O)O)cc(OC)c1,double positive events,[1],62.8%
same,vesicle binding response,[1],221% (inactive)
same,inhibition,[2],9.1% (inactive)
same,superoxide response (% of plate),[3],106% (inactive)
same,aptamer binding inhibition,[4],3% (inactive)
same,response,[5],-10.8% (inactive)
same,inhibition,[6],-3.53% (inactive)
same,response,[7],22.2% (active)
same,binding (% of control),[8],105% (inactive)
same,efflux inhibition (fraction of control),[9],-0.09 (inactive)
same,inhibition,[10],2% (inactive)
same,differentiation response,[11],0.92% (inactive)
O=C(O)CSC1CC(=O)N(c2ccc(Cl)cc2)C1=O (stereo not given),GFP response vs DMSO,[12],93.1% (inactive)
same,GFP response relative to DMSO,[13],102% (inactive)
same,GFP response vs DMSO,[14],108% (inactive)
same,"GFP response, % of DMSO",[15],97.3% (inactive)
same,"GFP response, % of DMSO",[16],104% (inactive)
same,"GFP response, % of DMSO",[16]; [17],90.5%
CC(OC(=O)c1cccs1)C(=O)Nc1nc(-c2ccccc2)cs1 (stereo not given),GFP response vs DMSO,[12],98.7% (inactive)
same,GFP response relative to DMSO,[13],94.2% (inactive)
same,GFP response vs DMSO,[14],99.5% (inactive)
same,"GFP response, % of DMSO",[15],94.9% (inactive)
same,"GFP response, % of DMSO",[16],101% (inactive)
COc1ccc(CC(=O)N2CC3(C)CC2CC(C)(C)C3)cc1OC (stereo not given),double positive events,[1],64.1%
same,vesicle binding response,[1],255% (inactive)
same,inhibition,[2],-5.89% (inactive)
same,superoxide response (% of plate),[3],91.8% (inactive)
same,aptamer binding inhibition,[4],1% (inactive)
same,response,[5],-7.91% (inactive)
same,inhibition,[6],-2.57% (inactive)
same,response,[7],1.81% (inactive)
same,binding (% of control),[8],102% (inactive)
same,efflux inhibition (fraction of control),[9],0.44 (active)
same,inhibition,[10],3% (inactive)
same,differentiation response,[11],5.6% (inactive)
CCC(=O)c1ccc(O)cc1,double positive events,[1],72%
same,vesicle binding response,[1],882% (inactive)
same,inhibition,[2],-6.68% (inactive)
same,superoxide response (% of plate),[3],87.9% (inactive)
same,aptamer binding inhibition,[4],3% (inactive)
same,response,[5],-7.88% (inactive)
same,inhibition,[6],-11.7% (inactive)
same,response,[7],3.37% (inactive)
same,binding (% of control),[8],94.5% (inactive)
same,efflux inhibition (fraction of control),[9],-0.14 (inactive)
same,inhibition,[10],19% (inactive)
same,differentiation response,[11],10% (inactive)
CC(=O)CCc1oc2ccccc2c1-c1ccccc1,double positive events,[1],62.1%
same,vesicle binding response,[1],172% (inactive)
same,inhibition,[2],0.59% (inactive)
same,outcome,[3],inactive
same,aptamer binding inhibition,[4],-3% (inactive)
same,response,[5],-37.7% (inactive)
same,inhibition,[6],-8% (inactive)
same,response,[7],-1.06% (inactive)
same,binding (% of control),[8],108% (inactive)
same,efflux inhibition (fraction of control),[9],0.12 (inactive)
same,inhibition,[10],7% (inactive)
same,differentiation response,[11],-1.05% (inactive)
CC(=O)Oc1ccc(C2OC(=O)c3ccccc3N2C(C)=O)cc1 (stereo not given),double positive events,[1],63.2%
same,vesicle binding response,[1],146% (inactive)
same,inhibition,[2],19% (inactive)
same,superoxide response (% of plate),[3],98.4% (inactive)
same,aptamer binding inhibition,[4],1% (inactive)
same,response,[5],15.3% (inactive)
same,inhibition,[6],0.53% (inactive)
same,response,[7],-2.98% (inactive)
same,binding (% of control),[8],98.1% (inactive)
same,efflux inhibition (fraction of control),[9],0.03 (inactive)
same,inhibition,[10],8% (inactive)
same,differentiation response,[11],-4.57% (inactive)
Cc1nc2ccc(Br)cn2c1NC(C)(C)C,GFP response vs DMSO,[12],98.4% (inactive)
same,GFP response relative to DMSO,[13],96.2% (inactive)
same,GFP response vs DMSO,[14],100% (inactive)
same,"GFP response, % of DMSO",[15],97.6% (inactive)
same,"GFP response, % of DMSO",[16],102% (inactive)
Cc1ccc2c(c1)C1CN(C)CCC1N2C(=O)c1ccc(Cl)c(S(=O)(=O)N2CCOCC2)c1 (stereo not given),GFP response vs DMSO,[12],102% (inactive)
same,GFP response relative to DMSO,[13],107% (inactive)
same,GFP response vs DMSO,[14],102% (inactive)
same,"GFP response, % of DMSO",[15],102% (inactive)
same,"GFP response, % of DMSO",[16],112% (inactive)
CC1(C)C2CCC1(C(=O)O)c1nc3ccccc3nc12 (stereo not given),double positive events,[1],61.8%
same,vesicle binding response,[1],372% (inactive)
same,inhibition,[2],-1.12% (inactive)
same,superoxide response (% of plate),[3],72.9% (inactive)
same,aptamer binding inhibition,[4],2% (inactive)
same,response,[5],-10.7% (inactive)
same,inhibition,[6],6.26% (inactive)
same,response,[7],0.59% (inactive)
same,binding (% of control),[8],100% (inactive)
same,efflux inhibition (fraction of control),[9],0.04 (inactive)
same,inhibition,[10],20% (inactive)
same,differentiation response,[11],-6.96% (inactive)
CCN(CC)CCCN(C(=O)c1cccs1)c1nc(-c2ccc(OC)cc2)cs1,GFP response vs DMSO,[12],104% (inactive)
same,GFP response relative to DMSO,[13],98.7% (inactive)
same,GFP response vs DMSO,[14],109% (inactive)
same,"GFP response, % of DMSO",[15],98% (inactive)
same,"GFP response, % of DMSO",[16],107% (inactive)
same,"GFP response, % of DMSO",[16]; [17],101%
same,"GFP response, % of DMSO",[16]; [18],101%
CNc1nc(Nc2ccccc2)nc(OCC(F)(F)F)n1,double positive events,[1],64.8%
same,vesicle binding response,[1],135% (inactive)
same,inhibition,[2],6.95% (inactive)
same,superoxide response (% of plate),[3],98.2% (inactive)
same,aptamer binding inhibition,[4],-3% (inactive)
same,response,[5],-3.68% (inactive)
same,inhibition,[6],44.3% (inactive)
same,response,[7],-7.15% (inactive)
same,binding (% of control),[8],101% (inactive)
same,efflux inhibition (fraction of control),[9],-0.185 (inactive)
same,inhibition,[10],-3% (inactive)
same,differentiation response,[11],4.2% (inactive)
COc1cc(C(=O)OCCCN(C)C)cc(OC)c1OC,double positive events,[1],60.1%
same,vesicle binding response,[1],180% (inactive)
same,inhibition,[2],21.9% (inactive)
same,superoxide response (% of plate),[3],93.6% (inactive)
same,aptamer binding inhibition,[4],-2% (inactive)
same,response,[5],-28.8% (inactive)
same,inhibition,[6],4.79% (inactive)
same,response,[7],1.07% (inactive)
same,binding (% of control),[8],108% (inactive)
same,efflux inhibition (fraction of control),[9],-0.09 (inactive)
same,inhibition,[10],-1% (inactive)
same,differentiation response,[11],-4.99% (inactive)
CCCCNC(=O)c1cc2c(=O)n3cccc(C)c3nc2n(Cc2ccncc2)c1=N,GFP response vs DMSO,[12],97.2% (inactive)
same,GFP response relative to DMSO,[13],96.5% (inactive)
same,GFP response vs DMSO,[14],102% (inactive)
same,"GFP response, % of DMSO",[15],102% (inactive)
same,"GFP response, % of DMSO",[16],104% (inactive)
same,"GFP response, % of DMSO",[16]; [17],96.4%
same,"GFP response, % of DMSO",[16]; [18],95.6%
CC(=O)O[C@H]1CC[C@H]2[C@@H]3CCc4cc(O)ccc4[C@H]3CC[C@]12C,double positive events,[1],58.2%
same,vesicle binding response,[1],234% (inactive)
same,inhibition,[2],15.9% (inactive)
same,superoxide response (% of plate),[3],80.4% (inactive)
same,aptamer binding inhibition,[4],1% (inactive)
same,response,[5],-33% (inactive)
same,inhibition,[6],6.38% (inactive)
same,response,[7],2.35% (inactive)
same,binding (% of control),[8],101% (inactive)
same,efflux inhibition (fraction of control),[9],0.21 (inactive)
same,inhibition,[10],5% (inactive)
same,differentiation response,[11],-1.05% (inactive)
Cc1ccc2c(c1)c1c(n2C)C(=O)CCC1,double positive events,[1],57.6%
same,vesicle binding response,[1],126% (inactive)
same,inhibition,[2],-7.79% (inactive)
same,superoxide response (% of plate),[3],86.4% (inactive)
same,aptamer binding inhibition,[4],2% (inactive)
same,response,[5],6.59% (inactive)
same,inhibition,[6],-3.89% (inactive)
same,response,[7],-3.07% (inactive)
same,binding (% of control),[8],97.9% (inactive)
same,efflux inhibition (fraction of control),[9],0.41 (inactive)
same,inhibition,[10],0% (inactive)
same,differentiation response,[11],-8.96% (inactive)
